A short description of test [1]: Primary qHTS for Huh7 cytotoxicity: counterscreen for inhibitors of MERS-S pseudotyped particle cell entry (AID 1479147). For activity change, negative = cytotoxicity: % is set by controls: 0 for no effect and ±100 for the full control effect. Conditions: outcome: dose series up to 57.1 µM unless noted. (qHTS replaces the single test concentration by a dilution series.)
The nature of test [2]: Primary qHTS for inhibitors of MERS-S pseudo-typed particle cell entry (AID 1479149). For activity change, negative = inhibition: % is set by controls: 0 for no effect and ±100 for the full control effect. Note: nearly all actives have a fitted effect of over 60% in size. Conditions: outcome: dose series up to 57.1 µM unless noted.
A short description of test [3]: Primary qHTS for Vero E6 cytotoxicity: counterscreen for inhibitors of SARS-S pseudo-typed particle cell entry (AID 1479150). For activity change, negative = cytotoxicity: % is set by controls: 0 for no effect and ±100 for the full control effect. Conditions: outcome: dose series up to 57.1 µM unless noted.
The nature of test [4]: Primary qHTS for inhibitors of SARS-S pseudo-typed particle cell entry (AID 1479145). For activity change, negative = inhibition: % is set by controls: 0 for no effect and ±100 for the full control effect. Note: nearly all actives have a fitted effect of over 45% in size. Conditions: outcome: dose series up to 57.1 µM unless noted.
The nature of test [5]: MultiTox-Fluor Cytotoxicity Assay - LYMP1-002 - Dead Cells (AID 960; active = well fitted curve in the direction sought with a large enough effect; an effect the other way counts as inactive or inconclusive; note: potency is the fitted concentration of half-maximal effect; nearly all actives have a fitted effect of over 60% in size). Summed up: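 Cells were plated, rested 5 hr, then treated with compound dilution series for 16 hr at 37 C. After adding substrate reagent and 60 min at room temperature, dead-cell protease fluorescence gave concentration-response curves fitted by the Hill equation.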
Test [6] concerns the target Bile acid receptor (Homo sapiens) (UniProt Q96RI1). The test can be described thus: qHTS assay for small molecule agonists of farnesoid X receptor signaling (AID 588527).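 Note: 0% = vehicle basal and 100% = reference agonist.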 Conditions: HEK293T FXR-UAS-bla, beta-lactamase ratio, 16 h; stronger effect = higher value. In outline: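 Read-out: beta-lactamase reporter fluorescence with CCF4 substrate in GeneBLAzer FXR-UAS-bla HEK293T cells, after 16 h compound exposure at 37 C. Response scaled between DMSO basal (0%) and chenodeoxycholic acid at 100 uM (100%).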

The nature of test [7]: Primary qHTS to identify inhibitors of SARS-CoV-2 cell entry (AID 1645846). Note: nearly all actives have a fitted effect of over 45% in size. Conditions: SARS-CoV-2 pseudovirus cell entry assay, luminescence; activity change, negative = inhibition: at 57.1 µM (top of the series) unless noted. Summed up:
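Luminescence readout (Bright-Glo luciferase) 48 h after pseudoparticle addition. HEK293-ACE2 cells, 1500/well; compound pre-incubation 1 h; Normalized to spike PP and bald PP.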

A short description of test [8]: Confirmatory qHTS for VERO E6 Cytotoxicity Assay: Counterscreen for SARS-CoV-2 CPE Assay (AID 1508605). Note: % is set by controls: 0 for no effect and ±100 for the full control effect; nearly all actives have a fitted effect of over 60% in size.
Test [9] is described as follows: Cytotoxicity counterscreen for inhibitors of SARS-CoV-2 cell entry (AID 1645845). Note: nearly all actives have a fitted effect of over 50% in size. Conditions: outcome: dose series up to 57.1 µM unless noted. Summed up:
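ATP-content luminescence (ATPLite 1step, 15 min RT) read after 48 h compound exposure of Expi293F cells stably expressing human ACE2; normalized to cells-only wells and media-only wells.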

The target of test [10] is Cytochrome P450 2D6 (Homo sapiens) (UniProt P10635). The test can be described thus: Cytochrome P450 family 2 subfamily D member 6 (CYP2D6) small molecule antagonists: luciferase biochemical (cell-free) qHTS assay (AID 1645840; active = well fitted curve in the direction sought with a large enough effect in the repeat runs; an effect the other way counts as inactive or inconclusive; note: potency is the fitted concentration of half-maximal effect; nearly all actives have a fitted effect of over 55% in size). In outline: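 P450-Glo CYP2D6 system: proluciferin substrate converted by enzyme to luciferin, read by luminescence proportional to activity. Enzyme-substrate mix with compound 10 min at room temperature, then NADPH regeneration 1 h before detection reagent.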
Chain of Cytochrome P450 2D6 (Homo sapiens) (P10635 whole entry, looked up): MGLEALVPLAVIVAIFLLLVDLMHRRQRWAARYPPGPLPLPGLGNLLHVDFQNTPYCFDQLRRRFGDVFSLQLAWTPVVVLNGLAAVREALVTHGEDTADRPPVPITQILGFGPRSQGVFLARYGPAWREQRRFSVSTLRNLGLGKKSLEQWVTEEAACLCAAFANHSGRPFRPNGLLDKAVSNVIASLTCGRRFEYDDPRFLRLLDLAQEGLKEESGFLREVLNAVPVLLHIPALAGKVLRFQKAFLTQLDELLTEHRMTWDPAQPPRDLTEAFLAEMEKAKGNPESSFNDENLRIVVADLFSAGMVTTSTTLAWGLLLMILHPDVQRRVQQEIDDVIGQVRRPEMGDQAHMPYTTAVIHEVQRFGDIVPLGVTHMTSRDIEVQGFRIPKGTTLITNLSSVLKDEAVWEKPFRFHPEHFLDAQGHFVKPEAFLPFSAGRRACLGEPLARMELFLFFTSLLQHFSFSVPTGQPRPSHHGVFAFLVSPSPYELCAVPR

Test [11] deals with Glutathione peroxidase 1 (Homo sapiens) (UniProt P07203). The test is described as follows: Primary qHTS Assay for Inhibitors of Recombinant Selenoprotein Glutathione Peroxidase 1 (GPX1) (AID 1845191; active = well fitted curve in the direction sought with a large enough effect; an effect the other way counts as inactive or inconclusive; note: nearly all actives have a fitted effect of over 65% in size). In outline: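 NADPH consumption tracked by fluorescence at 340/450 nm between t=0 and t=15 min, room temperature. Final mix: 10 nM GPX1, 100 nM glutathione reductase, 1 mM GSH, 0.5 mM NADPH, 0.5 mM cumene hydroperoxide, 0.01% BSA; 30 min compound–enzyme preincubation.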
Chain of Glutathione peroxidase 1 (Homo sapiens) (P07203 whole entry, looked up): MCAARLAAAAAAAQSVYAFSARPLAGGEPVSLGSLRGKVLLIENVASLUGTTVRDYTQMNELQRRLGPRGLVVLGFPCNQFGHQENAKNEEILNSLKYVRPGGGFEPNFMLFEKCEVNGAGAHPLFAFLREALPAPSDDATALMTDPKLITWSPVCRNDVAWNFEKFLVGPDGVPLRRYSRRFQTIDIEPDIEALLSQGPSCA

Test [12] deals with Phospholipid hydroperoxide glutathione peroxidase GPX4 (Homo sapiens) (UniProt P36969). The test is described as follows: Primary qHTS Assay for Inhibitors of Recombinant Selenoprotein Glutathione Peroxidase 4 (GPX4) (AID 1845192; active = well fitted curve in the direction sought with a large enough effect; an effect the other way counts as inactive or inconclusive; note: nearly all actives have a fitted effect of over 65% in size). In outline: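 NADPH consumption followed by fluorescence at 340/450 nm, t=0 and after 15 min at room temperature. Reaction started with cumene hydroperoxide (0.5 mM final) after 30 min compound–GPX4 preincubation; final 200 nM GPX4, 100 nM GR, 1 mM GSH, 0.5 mM NADPH.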
Chain of Phospholipid hydroperoxide glutathione peroxidase GPX4 (Homo sapiens) (P36969 whole entry, looked up): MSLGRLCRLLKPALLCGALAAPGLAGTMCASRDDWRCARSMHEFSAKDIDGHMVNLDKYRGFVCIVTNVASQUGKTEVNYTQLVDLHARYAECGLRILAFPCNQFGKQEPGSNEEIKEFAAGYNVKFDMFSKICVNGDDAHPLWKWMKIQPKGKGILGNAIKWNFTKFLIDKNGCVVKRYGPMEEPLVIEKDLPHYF

Test [13] has as its target Cytochrome P450 3A4 (Homo sapiens) (UniProt P08684). The test is described as follows: qHTS Assay for Inhibitors and Substrates of Cytochrome P450 3A4 (AID 884; active = well fitted curve in the direction sought with a large enough effect; an effect the other way counts as inactive or inconclusive; note: % is set by controls: 0 for no effect and ±100 for the full control effect; nearly all actives have a fitted effect of over 50% in size). In outline: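 Luminescent readout of luciferin produced by CYP3A4 (20 nM) dealkylation of Luciferin-PPXE, 25 uM (its KM). NADPH-driven reaction ran 60 min at RT after 10 min compound preincubation; data scaled to 57 uM ketoconazole as 100% inhibition.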

A short description of test [14]: Confirmation and Secondary Assay for Modulators of Hemoglobin Beta Chain Splicing at IVS2 654 locus (AID 910; active = well fitted curve in the direction sought with a large enough effect; an effect the other way counts as inactive or inconclusive;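 note: HeLa cells stably carrying EGFP split by mutant beta-globin IVS2-654 intron; per-well total GFP intensity by laser scanning cytometry after 2-day treatment; % of control where 0% means no effect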). In outline: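 Readout: per-well total peak green fluorescence (488 nm ex, 500–520 nm em) from objects 5–250 µm, reflecting correct splicing of an EGFP-654 reporter. Compounds were applied for 2 days at 37 °C to overnight-plated HeLa EGFP-654 cells; controls were DMSO and 500 nM IVS2-654 PNA.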

Test [15] can be described thus: qHTS Assay for Lipid Storage Modulators (AID 1519). Conditions: Drosophila S3 cells, BODIPY lipid droplet/cell ratio, laser cytometry, cells loaded with oleic acid. Summed up: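 Cells seeded at 5,000 per well were treated with compounds over a concentration series and loaded with oleic acid (400 uM, as added). Lipid droplet fluorescence (488 nm excitation, 500-530 nm channel) was read by laser-scanning cytometry and normalized to 20 uM Triacsin C.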

The target of test [16] is Ubiquitin carboxyl-terminal hydrolase 1 (Homo sapiens) (UniProt O94782). The test can be described thus: Inhibitors of USP1/UAF1: Pilot qHTS (AID 504865; active = well fitted curve in the direction sought with a large enough effect; an effect the other way counts as inactive or inconclusive;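 note: rhodamine fluorescence freed from ubiquitin-rhodamine substrate followed over time; top concentration of the series differs between compounds; % is set by controls: 0 for no effect and ±100 for the full control effect; nearly all actives have a fitted effect of over 35% in size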). In outline: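 USP1/UAF1 complex (1nM) preincubated with compound 15 min at room temperature, then Ub-Rho substrate (150nM final) added. Fluorescence read kinetically at 480/540 nm, 6 reads every 60 seconds. Buffer: 50mM HEPES pH 7.8, 0.5mM EDTA, 0.1 mg/ml BSA, 1mM TCEP, 0.01% Tween-20.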
Chain of Ubiquitin carboxyl-terminal hydrolase 1 (Homo sapiens) (O94782 whole entry, looked up): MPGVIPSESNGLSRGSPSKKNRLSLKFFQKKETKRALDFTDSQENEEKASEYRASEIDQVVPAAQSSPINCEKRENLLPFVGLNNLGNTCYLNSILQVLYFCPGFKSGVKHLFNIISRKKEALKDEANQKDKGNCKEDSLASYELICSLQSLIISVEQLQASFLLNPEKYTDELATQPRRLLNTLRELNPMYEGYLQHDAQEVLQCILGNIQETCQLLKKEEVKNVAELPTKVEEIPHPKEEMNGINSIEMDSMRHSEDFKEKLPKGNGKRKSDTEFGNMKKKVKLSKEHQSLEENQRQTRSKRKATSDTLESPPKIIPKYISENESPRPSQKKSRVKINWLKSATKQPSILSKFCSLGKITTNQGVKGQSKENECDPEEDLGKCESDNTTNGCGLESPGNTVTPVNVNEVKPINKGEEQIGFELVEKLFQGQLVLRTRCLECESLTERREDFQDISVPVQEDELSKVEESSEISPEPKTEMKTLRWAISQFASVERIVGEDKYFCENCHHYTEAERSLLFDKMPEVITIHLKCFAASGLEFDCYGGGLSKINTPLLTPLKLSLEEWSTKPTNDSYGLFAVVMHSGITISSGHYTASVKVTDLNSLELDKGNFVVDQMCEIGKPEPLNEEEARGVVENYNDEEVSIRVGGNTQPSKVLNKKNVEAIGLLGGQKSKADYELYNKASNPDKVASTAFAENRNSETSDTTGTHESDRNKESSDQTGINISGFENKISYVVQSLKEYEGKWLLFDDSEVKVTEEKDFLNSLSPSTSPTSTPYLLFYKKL

The nature of test [17]: Confirmatory qHTS to identify inhibitors of SARS-CoV-2 cell entry (AID 1645844). Note: potency is the fitted concentration of half-maximal effect; nearly all actives have a fitted effect of over 45% in size. Summed up: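 Luminescence entry read-out after 48 h: spike-pseudotyped MLV particles (Wuhan-Hu-1, 19-aa C-terminal truncation) added to compound-pretreated (1 h) HEK293-ACE2 cells; Data were normalised to bald PP and spike PP wells.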
Test [18] is described as follows: VSVG counterscreen qHTS to identify inhibitors of SARS-CoV-2 cell entry (AID 1645847). Note: potency is the fitted concentration of half-maximal effect; nearly all actives have a fitted effect of over 65% in size. In outline: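 HEK293-ACE2 cells (Expi293F stably expressing human ACE2) were pretreated with compound for 1 h at 37 °C, then infected with MLV-based VSV-G pseudotyped particles for 48 h. Luciferase luminescence was normalized to VSV-G PP and bald PP wells.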
A general note: A counterscreen serves to expose hits that act by an unwanted route or on another target.

These results are taken from PubChem BioAssay (NCATS).

Values joined by “and” are separate entries in the source; they are usually repeats but may differ in a detail not shown here. Identical values can stand only once. Inconclusive results are not listed. Active and inactive are the calls of the source. Unless noted, calls come from the whole dose curve.

Chain of Cytochrome P450 3A4 (Homo sapiens) (P08684 whole entry, looked up): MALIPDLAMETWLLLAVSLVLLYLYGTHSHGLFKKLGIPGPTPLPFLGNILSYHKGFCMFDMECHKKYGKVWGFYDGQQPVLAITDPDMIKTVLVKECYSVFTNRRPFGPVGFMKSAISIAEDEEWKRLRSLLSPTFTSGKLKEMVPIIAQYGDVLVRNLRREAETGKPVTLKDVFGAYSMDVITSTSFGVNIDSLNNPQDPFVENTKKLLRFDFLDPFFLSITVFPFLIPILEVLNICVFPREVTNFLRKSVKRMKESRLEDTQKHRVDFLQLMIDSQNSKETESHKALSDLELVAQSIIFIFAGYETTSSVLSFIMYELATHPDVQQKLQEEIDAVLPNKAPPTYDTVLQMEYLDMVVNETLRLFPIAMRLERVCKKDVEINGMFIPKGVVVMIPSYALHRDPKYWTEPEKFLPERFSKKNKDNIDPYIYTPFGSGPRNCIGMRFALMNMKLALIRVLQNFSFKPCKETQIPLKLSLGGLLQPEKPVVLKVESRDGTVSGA
Chain of Bile acid receptor (Homo sapiens) (Q96RI1 whole entry, looked up): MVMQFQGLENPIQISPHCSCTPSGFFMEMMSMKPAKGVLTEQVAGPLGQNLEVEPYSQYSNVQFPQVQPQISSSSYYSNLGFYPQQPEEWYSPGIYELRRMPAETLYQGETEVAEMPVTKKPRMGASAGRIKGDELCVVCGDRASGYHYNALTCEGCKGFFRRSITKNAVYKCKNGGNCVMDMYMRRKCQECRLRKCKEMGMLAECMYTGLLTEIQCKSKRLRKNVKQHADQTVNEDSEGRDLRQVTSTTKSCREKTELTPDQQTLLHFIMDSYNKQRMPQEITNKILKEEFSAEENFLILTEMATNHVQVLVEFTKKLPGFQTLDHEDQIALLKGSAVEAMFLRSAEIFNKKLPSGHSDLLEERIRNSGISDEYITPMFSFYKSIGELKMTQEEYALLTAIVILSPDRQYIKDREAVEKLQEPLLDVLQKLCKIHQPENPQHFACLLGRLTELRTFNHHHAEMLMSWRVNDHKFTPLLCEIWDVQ

Consider `C=CC(=O)N1CCCC(n2nc(-c3ccc(Oc4ccccc4)cc3)c3c(N)ncnc32)C1` (stereo not drawn), for which the Potency result in test [1], in test [2] and in test [3] was “inactive” throughout.

For the molecule `CCc1cc2c(cc1CC)CC(NC[C@H](O)c1ccc(O)c3[nH]c(=O)ccc13)C2`, the Potency result in test [4] and in [3] was “inactive” in each case.

With `O=[N+]([O-])c1ccc(Oc2ccc(N=C=S)cc2)cc1`, the Potency result in test [1] is “inactive”.

`C[C@H]1O[C@@H](O[C@H]2[C@@H](O)C[C@H](O[C@H]3[C@@H](O)C[C@H](O[C@H]4CC[C@@]5(C)[C@H](CC[C@@H]6[C@@H]5C[C@@H](O)[C@]5(C)[C@@H](C7=CC(=O)OC7)CC[C@]65O)C4)O[C@@H]3C)O[C@@H]2C)C[C@H](O)[C@@H]1O`: the Potency in test [5] is 1000 nM (active). Further, the activation in test [6] was -4.19% (inactive). The Potency result in test [4] and in [2] was “inactive” each time. The activity change, negative = inhibition in [7] was -96.3% and -94.1%.

As to `OCCOc1ccc(/C(=C(/CCCl)c2ccccc2)c2ccccc2)cc1`, the Potency result in test [1], in test [2], in test [3], in test [8] and in test [9] was “inactive” in each case. In addition, the activity change, negative = inhibition in test [7] is -9.9% and -6.02%.

`CC1(S(=O)(=O)O)CC(=O)c2ccccc2C1=O` (stereo not drawn): the Potency entry in [4] and in test [3] was “inactive” in each case.

As to `C[C@@]12CCCCC[C@@H](Cc3ccc(O)cc31)[C@H]2N`, the Potency result in test [1], in test [2], in test [3], in test [11] and in test [12] was “inactive” in each case. Also, the Potency in test [10] was 16900 nM (active).

As for `CNC(C)C(O)c1ccccc1` (stereo not drawn), the Potency result in [13], in [14], in test [16], in test [1], in test [2] and in test [3] was “inactive” each time. Moreover, the Potency result in test [9], in test [11] and in test [12] was “inactive” in each case. For the same molecule, the activity change, negative = inhibition is 8.05% (inactive) in test [15] (at 57.5 µM (top of the series)) and -30.3% in [7]. Moreover, the max response was found to be 10.2% in test [15] (measured here: cell count channel max response) and 21.8% in [15] (measured here: lipid channel max response).

As for `CCCOc1ccc2nc(NC(=O)OC)sc2c1`, the Potency entry in test [1] and in test [2] was “inactive” throughout.

Regarding `COc1cc2c(cc1O)CCN[C@]21CS[C@@H]2c3c(OC(C)=O)c(C)c4c(c3[C@H](COC1=O)N1[C@@H]2[C@H]2c3c(cc(C)c(OC)c3O)C[C@@H]([C@@H]1O)N2C)OCO4`, the activity change, negative = inhibition is -93.9% [at 11.4 µM] (inactive) in [4], -71.9% [at 11.4 µM] (inactive) in test [2] and -92.8% [at 11.3 µM] in test [7]. Further, in test [9], the activity change, negative = cytotoxicity is -20.3% [at 11.3 µM] (inactive).

Consider `Cc1ccc(C(=O)OCc2ccc([C@@H](CN)C(=O)Nc3ccc4cnccc4c3)cc2)c(C)c1`, for which, in test [1], the Potency result was “inactive”.

For `Cc1c(N)nc(C(CC(N)=O)NCC(N)C(N)=O)nc1C(=O)NC(C(=O)NC(C)C(O)C(C)C(=O)NC(C(=O)NCCc1nc(-c2nc(C(=O)NCCCN[C@@H](C)c3ccccc3)cs2)cs1)C(C)O)C(O[C@@H]1O[C@@H](CO)[C@@H](O)[C@H](O)[C@@H]1O[C@H]1O[C@H](CO)[C@@H](O)[C@H](OC(N)=O)[C@@H]1O)c1cnc[nH]1` (stereo partly drawn), the Potency was 21.5 nM (active) in test [17] and 27.1 nM (active) in [18]. In test [7], the activity change, negative = inhibition was -97.1%.
